Compound activity as filed in PubChem BioAssay.
HP1b binding inh = inhibitors of HP1-beta chromodomain binding to methylated histone tails; P83916; AlphaScreen HP1-beta / biotin-H3K9me3 peptide binding; Potency, µM (doses to about 114 µM), for inactives: top-dose activity change, negative = inhibition, usual class: inhibitors; 0.56% of 390,000 active; AID 540317; also: potency is read from the fitted curve at half-maximal effect; nearly all actives have a fitted effect of over 70% in size
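AlphaScreen: HP1-beta (50 nM) preformed 30 min with biotin-H3(1-18)K9me3 peptide (50 nM) in PBS pH 7.4, 0.01% Tween-20. Compound added for 30 min at RT, then streptavidin donor/nickel chelate acceptor beads (10 ug/mL) for 30 min.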
BAZ2B inh = BAZ2B (human) inhibition; 4.4% of 360,000 active; Q9UIF8; AlphaScreen BAZ2B-H3K14Ac peptide displacement; Potency, µM (doses to about 114 µM), for the others: top-dose activity change, negative = inhibition, actives largely listed as inhibitors; also: potency is read from the fitted curve at half-maximal effect; % is scaled to controls: 0 for no effect and ±100 for the full control effect; nearly all actives have a fitted effect of over 60% in size
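Compounds, titrated to a top concentration of 110 uM, were incubated 30 min at room temperature with preformed BAZ2B/acetyl-K14 H3 peptide complex (50 nM each). Proximity signal was measured by AlphaScreen after 20 min with beads.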
Six1-Eya2 blk = inhibitors of human Six1/Eya2 interaction; 0.56% of 360,000 active; AlphaScreen GST-Six1/His-Eya2 binding, biochemical; hits give low values; activity change, % (no concentration beside the values); in the data active = activity change below about -65%; inconclusive = mostly about -30% to -63%; also: % is scaled to controls: 0 for no effect and ±100 for the full control effect
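GST-Six1 + His-Eya2 (5X stock: 250/500 nM); Tris pH 8.0, 300 mM NaCl, 0.05% BSA, 0.02% Tween 20; GSH donor/Ni acceptor beads; 1 h 37 °C dark; AlphaScreen readout.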
CtBP-E1A inh = inhibitors of CtBP/E1A interaction; AlphaScreen GST-E1A/His-CtBP binding, 1536-well; hits give low values; activity change, % (no concentration beside the values); 0.49% of 340,000 active; in the data active = activity change below about -65%; inconclusive = mostly about -30% to -63%; also: % is scaled to controls: 0 for no effect and ±100 for the full control effect
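In 5 uL wells, 23 nL compound meets equimolar GST-E1A and His-CtBP (5X stock 125 nM each) for 2 h, 37 °C. Beads (5X, 50 ug/mL) then 1 h, 37 °C, dark.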
JMJD2A Tudor inh = JMJD2A Tudor domain (human) inhibition | AID 504339 | AlphaScreen JMJD2A-Tudor / H3K4me3 peptide binding | 4.4% of 390,000 active | O75164 | Potency, µM (doses to about 114 µM), inactives show top-dose activity change, negative = inhibition, hits mostly inhibitors; also: potency is read from the fitted curve at half-maximal effect; % is scaled to controls: 0 for no effect and ±100 for the full control effect; nearly all actives have a fitted effect of over 50% in size
Target sequence (O75164 whole entry, looked up, the tested form may be a part): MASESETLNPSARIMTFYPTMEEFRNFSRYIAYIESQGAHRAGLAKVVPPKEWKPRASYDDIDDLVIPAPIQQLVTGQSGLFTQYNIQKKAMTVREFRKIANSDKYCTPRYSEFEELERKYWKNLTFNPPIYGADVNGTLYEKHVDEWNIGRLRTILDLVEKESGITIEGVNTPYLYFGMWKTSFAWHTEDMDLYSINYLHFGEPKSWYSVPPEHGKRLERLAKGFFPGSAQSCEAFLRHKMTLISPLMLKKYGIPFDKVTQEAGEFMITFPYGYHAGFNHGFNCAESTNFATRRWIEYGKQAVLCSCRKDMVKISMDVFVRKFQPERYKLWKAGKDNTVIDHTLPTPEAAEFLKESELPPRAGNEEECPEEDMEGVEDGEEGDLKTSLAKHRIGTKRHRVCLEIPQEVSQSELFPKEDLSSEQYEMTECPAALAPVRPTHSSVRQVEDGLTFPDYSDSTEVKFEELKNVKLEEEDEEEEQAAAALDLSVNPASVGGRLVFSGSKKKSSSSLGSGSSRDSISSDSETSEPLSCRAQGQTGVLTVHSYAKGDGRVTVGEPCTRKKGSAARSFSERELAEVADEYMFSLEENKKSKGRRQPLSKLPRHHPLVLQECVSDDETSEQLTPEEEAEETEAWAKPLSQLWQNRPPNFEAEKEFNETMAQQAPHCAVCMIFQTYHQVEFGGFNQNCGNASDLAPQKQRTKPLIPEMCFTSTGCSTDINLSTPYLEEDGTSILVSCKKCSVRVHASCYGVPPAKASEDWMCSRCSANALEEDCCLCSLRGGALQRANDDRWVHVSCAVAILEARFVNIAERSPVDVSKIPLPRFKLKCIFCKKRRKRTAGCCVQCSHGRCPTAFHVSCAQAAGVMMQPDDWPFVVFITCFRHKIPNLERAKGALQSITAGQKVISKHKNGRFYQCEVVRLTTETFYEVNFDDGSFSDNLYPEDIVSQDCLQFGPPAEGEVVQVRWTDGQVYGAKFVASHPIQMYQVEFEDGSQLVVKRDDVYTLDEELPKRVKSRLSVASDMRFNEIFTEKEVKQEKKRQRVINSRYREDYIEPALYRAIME
G9a block = blocks human histone lysine methyltransferase G9a | 8.8% of 350,000 active | G9a H3K9 monomethylation, AlphaScreen, 2 h | AID 504332 | Potency, µM (top dose mostly 102 µM), inactives show at the top dose activity, negative = inhibition, most hits filed as inhibitors | Q96KQ7; also: potency is read from the fitted curve at half-maximal effect; % is scaled to controls: 0 for no effect and ±100 for the full control effect; nearly all actives have a fitted effect of over 75% in size
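AlphaScreen read-out: biotin-H3K9 peptide (500 nM) methylation by 20 nM enzyme with 20 uM SAM, 2 h at room temperature after 15 min compound preincubation; anti-monomethyl H3K9 antibody plus donor/acceptor beads, 10 min dark.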
Starred values were filed as active, the others as inactive; u = inconclusive; x = not tested or not shown; ! = a repeat was not active; [ ] = dose if it differs, or a comment. Hits are enriched below; roughly 10% of the tested compounds scored in any of these assays. Unless noted, calls follow the shape of the dose curve; as a rule, active = well fitted inhibition curve with a large enough effect; inconclusive = small, poorly fitted or top-dose-only effect; inactive = no such curve, though single readings can be large or run the other way.

SMILES | HP1b binding inh | BAZ2B inh | Six1-Eya2 blk | CtBP-E1A inh | JMJD2A Tudor inh | G9a block
COc1cc(C(=O)NCc2nc(-c3ccc(Cl)cc3)no2)cc(OC)c1OC | 23% | -3% | x | x | -18% | -5%[59 µM]
Cc1ccccc1/C=N/N1C(=O)CSC1=S | -5% | -27% | -23 | x | u | u
CC(C)c1ccc(NC(=S)NCCc2c[nH]c3ccccc23)cc1 | u | 35µM* | -23 | -17 | u | 45µM*
Cc1cccc(OC(=O)n2c(=S)oc3cc(Cl)ccc32)c1 | 3% | -15% | 35 | 4 | 79µM* | 2.8µM*
Cc1cc2c(s1)c1cnn(Cc3cccc([N+](=O)[O-])c3)c(=O)c1n2C | x | x | x | x | -15% | x
CCCCN(C(=O)c1cc(Cl)nc2ccccc12)c1c(N)n(CCC)c(=O)[nH]c1=O | x | x | 7 | -23 | x | x
CCCC(=O)N1c2ncnn2C2(CCCCC2)[C@@H]2CCCC[C@@H]21 | 37% | 4% | x | x | -3% | 2%[59 µM]
COc1cccc(/C=N/NC(=O)C(=O)NCc2cccnc2)c1OC | 4% | -17% | 4 | 0 | -9% | -9%
COc1cccc(C(=O)Nc2ccccc2OCc2cc(=O)n3ccccc3n2)c1 | 26%[57 µM] | 8% | x | x | -5% | -14%[59 µM]
Cn1c(C(=O)NCc2ccccc2Cl)cc2sc(Cl)cc21 | 61% | -33% | x | x | -5% | 5%[59 µM]
Cc1cc(C(=O)COc2cccnc2[N+](=O)[O-])c(C)n1-c1ccccc1 | -4% | u | 3 | -1 | -11% | u
COc1ccc(C2C=C(c3ccccc3)Nc3nnnn32)cc1 (centres undefined) | 31% | -1% | 2 | 10 | -16% | 50µM*
CC(=O)c1cccc(NC(=O)CSc2ccc(-c3sc(C)nc3C)nn2)c1 | 17% | -13% | u | -4 | -5% | u
COc1ccc(Nc2nc(C(=O)N3CCc4ccccc4C3)cs2)cc1 | u | u | -17 | -4 | 45µM* | x
COc1cc(C(=O)N2CCC(c3nc4ccccc4o3)CC2)cc(OC)c1OC | 46% | -10% | x | x | -25% | 1%[59 µM]
CCOc1c(CNc2nnnn2C)cccc1OC | 60% | -14% | 14 | 5 | -12% | 10%
Cc1ccccc1Cn1c(SCc2ccc(C(=O)NCc3cccs3)cc2)nc2ccncc21 | 82% | 16% | x | x | -23% | -34%[59 µM]
Cc1ccc2nc(CN3CCN(C(=O)Nc4ccc(C)c(F)c4)CC3)oc2c1 | 32% | -5% | x | x | 2% | 0%[12.7 µM]
COc1ccc(C(=O)N2CCN(C(=O)COc3ccccc3)CC2)cc1OC | 28% | -2% | x | x | 8% | 4%[59 µM]
CCc1ccc(Sc2cc(C(=O)NCc3cccc(OC)c3)c3ccccc3n2)cc1 | 39% | 6% | x | x | -5% | 14%[59 µM]
N#Cc1nc(-c2ccc(OCc3ccccc3Cl)cc2)oc1N1CCC(C(N)=O)CC1 | 12% | x | x | x | -14% | x
O=C(Nc1ccccc1Cc1ccccc1)C1CC(=O)N(c2ccc3c(c2)OCCO3)C1 (centres undefined) | -16% | 50µM* | 0 | -2 | u | 3.5µM*
CCOc1ccc(NC(=O)Cn2nnc(-c3ccc(C(N)=O)cc3)n2)cc1S(=O)(=O)N1CCCC1 | 6% | -7% | -27 | 6 | -23% | 79µM*
Cc1sc2c3ccsc3ccc2[n+]1C | -20% | 100µM* | 9 | -12 | 25µM* | u
CC(=O)OCC(NC(=O)C(Cc1ccccc1)NC(=O)OC(C)(C)C)C1OC(n2cc(F)c(=O)[nH]c2=O)C(OC(C)=O)C1OC(C)=O (centres undefined) | 31% | x | x | x | -6% | x
SMILES | HP1b binding inh | BAZ2B inh | Six1-Eya2 blk | CtBP-E1A inh | JMJD2A Tudor inh | G9a block
CC(=O)c1c(C)[nH]c(-c2ccccc2)c1C | -26% | 50µM* | -2 | 0 | u | -9%[59 µM]
CC(=O)c1cccc(N=Nc2c(C)[nH]c3ccccc23)c1 | -31% | 35µM* | -4 | 0 | u | 10µM*
Cc1[nH][nH]c(=O)c1C(c1ccc(-c2cccc(C(=O)O)c2)o1)c1c(C)[nH][nH]c1=O | u | 79µM* | -5 | -15 | 56µM* | 18µM*
O=C(O)/C=C/c1ccc(-c2cccc(C(F)(F)F)c2)o1 | 48% | -1% | -1 | 3 | -20% | 45µM*
COc1cc(CNc2ccc3[nH]c(=O)[nH]c3c2)ccc1OCc1ccc(F)cc1 | 22% | -26% | -12 | -2 | -6% | u
OC(COCc1ccccc1F)CN1CCCCC1 (centres undefined) | 18% | x | -12 | -4 | -6% | x
Nc1c(C(=O)c2cccs2)oc2ccccc12 | 22% | 11% | 1 | 6 | -19% | 28%
CC(=O)c1cccc(OCC(O)CNCC2CCCCC2)c1 (centres undefined) | 71µM* | 56µM* | 10 | -4 | 8.9µM* | -5%
Oc1ccccc1Nc1nc(NCc2ccccc2)c2ccccc2n1 | -34% | 25µM* | -8 | 0 | u | x
CCN(CC)c1nc(N)c2c(N)n(-c3ccccc3C)c(=S)c(C#N)c2c1C#N | u | -31% | u | u | 40µM* | -49%[2.33 µM]
COc1ccc(NC(=O)c2ccc(C#N)cc2)cc1NS(=O)(=O)c1ccc(F)cc1 | 43% | -1% | 1 | -5 | 6%[57.1 µM] | 8.9µM*
COc1ccc(S(=O)(=O)N2CCN(C(=S)NCCc3ccccc3)CC2)cc1 | 27% | -21% | -9 | 12 | -16% | -6%[12.7 µM]
O=[N+]([O-])c1cccc(C(=Nc2ccccc2)NO)c1 | 12% | -17% | -10 | -3 | -20% | u
COc1ccc(NC(=O)C2CC(c3ccccc3O)=NO2)cc1OC (centres undefined) | 32% | 3% | -7 | -2 | -12% | 45µM*
Cc1cccc(NC(=O)CN2CCSc3ccccc32)c1 | 31% | u | 10 | 0 | -24% | 45µM*
Cc1cccc(N2CCN(C(=O)CN3C(=O)NC(C)(C4CC4)C3=O)CC2)c1C (centres undefined) | 17% | 12% | 5 | -5 | -16% | 56µM*
CC(C)NC[C@H](O)c1ccc(O)c(O)c1 | 12% | 12% | 4 | 6 | -15% | 8.9µM*!
COc1ccc(-c2ccc(/C=N/NC(=O)Cc3nnc(N)s3)o2)cc1Cl | 1% | u | -23 | x | -29% | 20µM*
FC(F)(F)c1nc2ccccc2n1CCNc1nc(CN2CCCCC2)cs1 | 27% | -35% | 0 | 3 | -23% | 45µM*
CCOC(=O)c1cc(S(=O)(=O)NCc2ccc(OC)cc2)[nH]n1 | 8%[57 µM] | u | x | x | u | 13µM*
